# According to PubChem BioAssay AID1359 (The Scripps Research Institute Molecular Screening Center, 2008):
# The campaign covered roughly 220,000 compounds. About 970 (0.44%) were called active. Shown is part of a subset that was picked to be rich in actives. A number with no mark means an inactive call. Cut-off read from the data, not from the text of the source: active = activation above about 27%; inactive = the rest.
# Molecular target: Neuropeptide Y receptor type 2 (Homo sapiens) (UniProt P49146)
# Assay: NPY-Y2 potentiators or agonists, primary screen, cell-based (AID 1359);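 note: cells stimulated with NPY near EC25 plus isoproterenol at EC100; 0% = vehicle plus submaximal agonist and 100% = vehicle plus saturating agonist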
# Details: cells expressing NPY-Y2, potentiator/agonist read-out; at 3.6 µM; active compounds read high
# Sequence of Neuropeptide Y receptor type 2 (Homo sapiens) (P49146 whole entry, looked up): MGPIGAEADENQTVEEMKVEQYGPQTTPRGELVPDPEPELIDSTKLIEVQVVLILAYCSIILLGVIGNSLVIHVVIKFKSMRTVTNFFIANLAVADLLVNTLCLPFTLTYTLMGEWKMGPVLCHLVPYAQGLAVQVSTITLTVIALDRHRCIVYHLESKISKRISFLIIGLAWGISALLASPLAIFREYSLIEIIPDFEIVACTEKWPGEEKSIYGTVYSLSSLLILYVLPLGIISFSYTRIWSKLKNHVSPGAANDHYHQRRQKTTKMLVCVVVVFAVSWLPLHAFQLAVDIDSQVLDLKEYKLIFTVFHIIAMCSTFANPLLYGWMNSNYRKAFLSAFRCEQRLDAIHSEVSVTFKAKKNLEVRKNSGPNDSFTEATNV
row,Compound,activation
1,Cn1c(O)c(C(=Nc2ccc(F)cc2)c2ccccc2)c(=O)n(C)c1=O,-10.2%
2,CN(C)P(=S)(Nc1ccccc1)C(Cl)(Cl)Cl (stereo not given),3.95%
3,CCN1CC2C3CCC(C)(O3)C2C1 (stereo not given),3.85%
4,CC1(C)Cc2c(C#N)c(N3CCNCC3)nc(-c3ccco3)c2CS1,54.8% (active)
5,CCCCCCCCCCCCn1ccc(=N)cc1,-3.31%
